Bioassay records from PubChem.
SENP6 inh = SENP6 protease inhibitors, primary screen, biochemical, luminescence, uHTS; Sentrin-specific protease 6 (Homo sapiens), Q9GZR1; Recombinant SENP6 catalytic domain, aminoluciferin luminescence; inhibition, % at 10 µM; hit rate 1.8% among 330,000; AID 2599, 2010;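 active = inhibition above about 50% at the single tested dose, limit read from the data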;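 also: plate controls were DMSO wells with enzyme for no effect and DMSO wells lacking enzyme for full effect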
PPC-1+TRAIL kill = compounds killing PPC-1 cancer cells with TRAIL present, primary screen, TRAIL potentiator project, ATPLite luminescence, uHTS; hit rate 0.41% among 220,000; PPC-1 cells + TRAIL, ATPLite viability luminescence; cell killing (% activity), % at 4 µM or 5 µM;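 active = cell killing above 50% in the first pass at 4 µM, then a duplicate retest at 5 µM averaging 50% or more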;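 also: plate controls were cells with TRAIL plus DMSO for no effect and medium-only wells lacking cells for full effect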
SENP7 inh = SENP7 protease inhibitors, primary screen, biochemical, luminescence, uHTS; Sentrin-specific protease 7 (Homo sapiens), Q9BQF6; recombinant SENP7, Z-RLRGG-aminoluciferin luminescence, 40 min; inhibition, % at 5 µM; hit rate 1.5% among 330,000;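 active = inhibition above about 50% at the single test dose, limit read from the data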;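 also: plate controls were DMSO with enzyme for no effect and no enzyme buffer wells for full effect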
SENP8 block-1 = SENP8 protease inhibitors, primary screen, biochemical, luminescence. Sentrin-specific protease 8 (Homo sapiens), Q96LD8. purified SENP8, Z-RLRGG-aminoluciferin cleavage. inhibition, % at 10 µM. hit rate 1.2% among 330,000; in the data active = inhibition above about 50%
Target sequence (Q96LD8 whole entry, looked up): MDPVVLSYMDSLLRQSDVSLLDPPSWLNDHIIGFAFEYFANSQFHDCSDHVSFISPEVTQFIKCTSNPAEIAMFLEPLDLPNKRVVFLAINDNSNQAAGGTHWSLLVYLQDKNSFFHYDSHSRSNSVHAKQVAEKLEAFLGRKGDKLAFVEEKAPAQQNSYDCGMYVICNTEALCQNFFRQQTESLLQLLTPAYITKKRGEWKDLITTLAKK
SENP8 block-2 = human SENP8 protease inhibitors, primary screen, biochemical, fluorescence, Nedd8 protein substrate, uHTS. Sentrin-specific protease 8 (Homo sapiens), Q96LD8. recombinant SENP8. inhibition, % at 20 µM. hit rate 0.64% among 360,000. AID 602440, 2012; in the data active = inhibition mostly above about 40%, no sharp cut-off; inactive = mostly below about 27%
C8 TRAIL sens = viability loss with TRAIL in NB7+C8 cells, primary screen, TRAIL sensitizer project, cell-based, ATPlite luminescence; inhibition (viability loss, TRAIL sensitization), % at 10 µM; hit rate 1% among 360,000;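 active = compounds causing at least 50% loss of cell viability in the single-dose screen, relative to plate controls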
SENP8 conf = SENP8 protease inhibitors, retest, confirmation, biochemical, luminescence, single concentration. shares compounds with SENP7 inh. Recombinant SENP8, Z-RLRGG-aminoluciferin luminescence, 60 min. inhibition, % at 12.5 µM. hit rate 40% among 6,200. AID 488912, 2010;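 active = mean inhibition across replicates above about 50%, limit read from the data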
SENP6 conf = SENP6 protease inhibitors, confirmation, biochemical, luminescence, single concentration | hit rate 58% among 6,200 | recombinant SENP6, Z-RLRGG-aminoluciferin luminescence | shares compounds with SENP7 inh | inhibition, % at 12.5 µM | AID 488915, 2010
SENP7 confirm = SENP7 protease inhibitors, retest, confirmation, biochemical, luminescence, single concentration. shares compounds with SENP7 inh. hit rate 69% among 6,200. recombinant SENP7, Z-RLRGG-aminoluciferin luminescence, 40 min. inhibition, % at 12.5 µM
Casp3 SENP sel = caspase-3 protease inhibitors, confirmation, selectivity assay for SENP inhibitor project, biochemical, single concentration. shares compounds with SENP7 inh. purified caspase-3, Z-DEVD-aminoluciferin luminescence, 60 min. inhibition, % at 12.5 µM. hit rate 60% among 6,200. AID 488918, 2010;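 active = mean inhibition above about 50%, limit read from the data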;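 also: plate controls were enzyme with DMSO for no effect and wells without caspase-3 for full effect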
Target sequence (P42574 28-227 limits assumed): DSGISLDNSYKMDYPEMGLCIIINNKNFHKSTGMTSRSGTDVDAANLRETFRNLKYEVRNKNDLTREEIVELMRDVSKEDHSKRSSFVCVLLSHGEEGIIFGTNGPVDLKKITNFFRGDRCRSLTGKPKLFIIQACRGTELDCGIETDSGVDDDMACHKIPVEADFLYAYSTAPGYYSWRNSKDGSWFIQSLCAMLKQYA
Luc interf = luminescence interference (SENP counter-screen). shares compounds with SENP7 inh. Pre-incubated SENP8/Z-RLRGG-aminoluciferin, luciferase luminescence interference. inhibition, % at 12.5 µM. hit rate 39% among 6,200. AID 488919;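 active = mean inhibition above about 50% when retested at one dose, limit read from the data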;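 also: plate controls were DMSO wells with completed reaction for no effect and substrate without enzyme for full effect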
* = called active by the depositor; . = no result shown. Shown are actives, neighbours in structure and some others; about 3% of the full set was active somewhere.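 The calls were made as follows, unless noted: active = mean inhibition above about 50% in the one-dose retest (limit read from the data); inactive = the rest.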

SMILES | SENP6 inh | PPC-1+TRAIL kill | SENP7 inh | SENP8 block-1 | SENP8 block-2 | C8 TRAIL sens | SENP8 conf | SENP6 conf | SENP7 confirm | Casp3 SENP sel | Luc interf
COc1ccc(CN2C(=O)C(CC(=O)NCc3cccs3)CC(C(=O)N(C(C)C)C(C)C)=C2C)cc1 (centres undefined) | . | . | . | . | 16 | -1 | . | . | . | . | .
O=C1C(Cl)=C(Nc2ccccc2O)C(=O)N1c1ccccc1 | 52* | -2 | 27 | 14 | 19 | 0 | 42 | 38 | 66* | 60* | 51*
O=C(NCc1ccccc1Cl)c1ccc(S(=O)(=O)NCc2ccco2)cc1 | 6 | . | -5 | 0 | 8 | -16 | . | . | . | . | .
Cc1ccc(C(=O)Nc2cccc3cccnc23)cc1C | 69* | . | 63* | 51* | -7 | -2 | 43 | 63* | 86* | 43 | 40
CC(/C=C1\SC(=S)N(CC(=O)O)C1=O)=C\c1ccccc1 | -27 | 0 | 2 | -22 | 22 | 3 | . | . | . | . | .
CO[C@H]1CN(C)C(=O)c2cc(NC(=O)c3cc(C)on3)ccc2OC[C@@H](C)N(C(=O)C2CC2)C[C@H]1C | . | . | . | . | 12 | -5 | . | . | . | . | .
COc1ccc(NC(=S)Nc2cccc3cnccc23)cc1 | 88* | 57* | 67* | -7 | -31 | -2 | 11 | 40 | 22 | 7 | 4
O=C(N/N=C/c1ccncc1)c1cccc(S(=O)(=O)N2CCCC2)c1 | -3 | . | 2 | 5 | 16 | -4 | . | . | . | . | .
COCCNc1cc(C)nc2cc(-c3ccc(C)cc3)nn12 | -6 | 14 | -1 | -4 | -411 | 10 | . | . | . | . | .
CC(CCc1ccccc1)NC(=O)C(Cc1ccccc1)NS(=O)(=O)c1cccs1 (centres undefined) | 2 | 30 | 80* | 5 | 13 | -2 | -30 | -18 | -8 | -6 | -9
Oc1ccccc1-c1csc(-c2ccccc2)n1 | 76* | 49 | 83* | 71* | 8 | 0 | -25 | 74* | 92* | 44 | 38
Cc1onc(-c2ccc(Cl)cc2Cl)c1-c1csc(N/N=C/c2ccccc2)n1 | -32 | -9 | -7 | -4 | -102 | 8 | . | . | . | . | .
O=C(NNC(=S)Nc1ccccc1Cl)c1ccccc1Br | 73* | . | 67* | 73* | 13 | -4 | 44 | 41 | 22 | 13 | 30
Cc1ccc(C(=O)Nc2cccc(C(=O)O)c2)cc1 | 92* | 38 | 99* | 95* | . | . | 99* | 100* | 103* | 96* | 98*
CCCCOc1ccc(CCC(=O)N/N=C/c2ccco2)cc1 | -8 | -7 | -6 | -9 | 2 | -11 | . | . | . | . | .
CC(=O)Nc1ccc(/C=C2/Sc3ccccc3C2=O)cc1 | 66* | . | 94* | 62* | -100 | 5 | 21 | 21 | 34 | 34 | 14
COc1ccccc1N1CCN(S(=O)(=O)CCNC(=O)c2cccs2)CC1 | . | . | . | . | 14 | -4 | . | . | . | . | .
Cc1nn(C)c(C(=O)N/N=C/c2ccc(Br)cc2)c1Cl | -18 | 18 | -3 | -18 | 19 | -1 | . | . | . | . | .
CC1(C)N=C(N)N=C(N)N1c1cc(Cl)ccc1Cl | . | . | . | . | 13 | -6 | . | . | . | . | .
Cc1occc1C(=O)N/N=C/C(Br)=C\c1ccccc1 | 92* | 27 | 96* | 91* | 14 | 5 | 91* | 95* | 101* | 90* | 61*
O=C(Nc1ccc(-c2noc(-c3cccs3)n2)cc1)c1cccnc1 | 38 | -5 | 55* | 20 | 7 | 10 | 5 | 41 | 68* | 26 | 7
Cc1ccccc1Cn1nnc(-c2cccc(C(=O)O)c2)n1 | 71* | 41 | 33 | 31 | 6 | -7 | 64* | 61* | 86* | 52* | 72*
Cc1noc(C)c1C(=O)N1CCC1(C)C(=O)NS(=O)(=O)c1ccccc1Cl (centres undefined) | . | . | . | . | 20 | -6 | . | . | . | . | .
COc1ccc(Nc2nc(N)c([N+](=O)[O-])c(N3CCOCC3)n2)cc1 | -14 | 20 | 8 | -7 | 23 | 7 | . | . | . | . | .
Cc1c(C(=O)Nc2ccccc2)csc1-c1ccccc1 | 57* | 42 | 95* | 60* | 22 | 67* | -27 | 42 | 84* | 46 | -4
SMILES | SENP6 inh | PPC-1+TRAIL kill | SENP7 inh | SENP8 block-1 | SENP8 block-2 | C8 TRAIL sens | SENP8 conf | SENP6 conf | SENP7 confirm | Casp3 SENP sel | Luc interf
CCC1=C(CC2NCCc3ccccc32)CC2c3cc(OC)c(OC)cc3CCN2C1 (centres undefined) | . | . | . | . | -235 | 23 | . | . | . | . | .
COc1ccc(-c2cn(CCC(=O)O)c(-c3ccncc3)n2)cc1 | -9 | . | -1 | -10 | -132 | 5 | . | . | . | . | .
COc1cc(/C=C/c2nc3ccccc3c(=O)[nH]2)cc(OC)c1OC | -13 | . | -3 | 15 | -296 | 10 | . | . | . | . | .
Cc1ncsc1C(=O)Nc1nc2c(s1)CC(C)CC2 (centres undefined) | 96* | 40 | 98* | 92* | -78 | 35 | -4 | 72* | 93* | 84* | 26
CC1=NN(C(N)=S)C(=O)C1N=Nc1c(Cl)cc([N+](=O)[O-])cc1Cl (centres undefined) | 98* | . | 82* | 95* | 47* | 15 | 96* | 96* | 101* | 95* | 65*
CCCCCCOc1ccc(C(=O)O)cc1C#N | 77* | 16 | 6 | 61* | 20 | -5 | 61* | 61* | 85* | 77* | 75*
CCCc1cc(C(=O)Nc2ccc(F)c(Cl)c2)no1 | 93* | . | 93* | 90* | 12 | -1 | 92* | 93* | 100* | 89* | 82*
COc1ccc(N2CCN(C(=S)Nc3cc(C)ccc3C)CC2)cc1 | -11 | 13 | 81* | 9 | 11 | 2 | -2 | 2 | 9 | 4 | 0
